Source: PubChem
Compounds with a hit are over-represented: about 2.4% of the library has one in this group of screens.
D2 ag-1 – activates the human D2 dopamine receptor; P14416; DiscoveRx PathHunter D2 beta-arrestin, luminescence, 90 min; 100% = 57 uM dopamine signal; activation, % (concentration not given with the values); 360,000 compounds, 0.084% hits; AID 624465; in the data active = activation above about 40%; inconclusive = between about 15% and that limit
Target sequence (P14416 whole entry, looked up): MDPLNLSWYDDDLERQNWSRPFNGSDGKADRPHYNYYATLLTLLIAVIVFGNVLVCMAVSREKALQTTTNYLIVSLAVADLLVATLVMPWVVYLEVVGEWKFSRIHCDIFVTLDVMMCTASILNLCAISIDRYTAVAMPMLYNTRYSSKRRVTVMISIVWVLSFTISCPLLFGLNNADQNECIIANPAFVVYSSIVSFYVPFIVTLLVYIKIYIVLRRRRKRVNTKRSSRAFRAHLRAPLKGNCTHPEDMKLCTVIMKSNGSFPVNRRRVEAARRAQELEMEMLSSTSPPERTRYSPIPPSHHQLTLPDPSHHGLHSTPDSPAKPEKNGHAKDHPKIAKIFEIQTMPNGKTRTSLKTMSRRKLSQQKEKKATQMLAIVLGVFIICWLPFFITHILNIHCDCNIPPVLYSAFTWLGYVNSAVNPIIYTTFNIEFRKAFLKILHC
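Agonist mode: compounds alone added to overnight-plated D2 PathHunter cells for 90 min at 37 C, with 57 uM final dopamine (EC100) defining full response. Beta-arrestin recruitment detected by chemiluminescent reagent, read after 1 h at ambient temperature.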
D2 PAM-1 – positive allosteric modulators of human D2 dopamine receptor; DiscoveRx D2 beta-arrestin cells, luminescence, 90 min; 100% = 57 uM dopamine signal; potentiation, % (no concentration beside the values); 360,000 compounds, 0.23% hits; AID 624464; in the data active = potentiation above about 50%; inconclusive = mostly about 30% to 49%
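PathHunter beta-arrestin assay in DiscoveRx D2 cells. Compounds were added with an EC20 of dopamine (50 nM final) for 90 min at 37 deg C. Luminescence was read 1 h after detection reagent, with 57 uM dopamine as the EC100 control.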
D2 ag-2 – agonists of human D2 dopamine receptor | P14416 | 340,000 compounds, 0.53% hits | activation, % at 2 µM | HEK293 T-REx D2 cells, calcium flux agonist mode | AID 485358;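 active = activation over 3 SD above normal in the single-dose calcium agonist read, cut at about 30% in these data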; also: 0% is about no effect
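Calcium-flux readout, 1 cycle/sec over 180 s following compound pin transfer, in inducible HEK293 Trex D2 cells (force-coupled); dopamine controls included. Positive calcium responses during this window marked compounds as potential agonists.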
D2 PAM-2 – D2 dopamine receptor (human) potentiation; P14416; HEK293 T-REx D2, calcium flux, EC20 dopamine potentiation; 340,000 compounds, 0.34% hits; potentiation, % at 10 µM;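 active = potentiation over 3 SD above the plate norm, cut at about 30% in these data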; also: 0% is about no effect
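Cells plated with tetracycline inducer and held overnight at 30 C; calcium dye loaded 30–90 min at room temperature; baseline taken, compound added and read 180 s; EC20 dopamine then added and read 180 s.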
D2 antag – antagonizes the human D2 dopamine receptor; HEK293 TREx D2 cells, calcium flux, dopamine EC80; inhibition, % at 10 µM; 340,000 compounds, 2% hits; in the data active = inhibition above about 30%; inactive = below that, where a call was filed; also: 0% is about no effect
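Calcium mobilization kinetics were recorded at 1 s intervals in tetracycline-induced HEK293 T-REx D2 cells, first for 180 s after compound addition and then 180 s after EC80 dopamine.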
The depositor's hits bear a star; ? = inconclusive; · = no result shown; ! = not confirmed by another sample.

SMILES | D2 ag-1 | D2 PAM-1 | D2 ag-2 | D2 PAM-2 | D2 antag
Cc1ccc(S(=O)(=O)N(C)C)cc1NC(=S)NC(C)CCCC(C)C (centres undefined) | 4 | -41 | 0 | -23 | 75*
CSCCC(NC(=O)c1ccco1)C(=O)N1CCCC(C(F)(F)F)C1 (centres undefined) | -5 | -5 | -1 | 0 | 31*
CC(NC(=O)C1CCN(C(=O)c2ccc(F)cc2)CC1)c1ccc(-n2ccnc2)cc1 (centres undefined) | 6 | -8 | 2 | 9 | 31*
CCN1CCN(C(=O)c2cccc(OC3CCN(S(=O)(=O)N(C)C)CC3)c2)CC1 | -6 | -12 | 1 | 36* | 2
CCOc1ccc(S(=O)(=O)NCCc2c(C)[nH]c3c(Cl)cccc23)cc1C | · | · | 0 | -5 | ·
O=S(=O)(NCC1CCN(Cc2ccccc2)CC1)c1ccccc1C(F)(F)F | 1 | -20 | 1 | -25 | 54*
CCN1CCCC1CNC(=O)c1csc2c1CCCC2 (centres undefined) | -2 | -29 | -2 | -18 | 86*
Cc1ccccc1NS(=O)(=O)c1ccc(C2CNC(=O)C2)cc1 (centres undefined) | 0 | -4 | 1 | · | 66*
COc1ccc(C(CCN2CCN(c3ccccc3)CC2)c2c(O)cc(OC)cc2OC)cc1 (centres undefined) | 0 | -26 | 1 | -29 | 80*
O=C(O)/C=C/C(=O)N1CCN(S(=O)(=O)c2cccc(C(F)(F)F)c2)CC1 | 3 | ? | 0 | 5 | 31*
CCOC(=O)N1CCC(NC(=O)c2ccc3c(c2)N(Cc2ccc(F)cc2)C(=O)c2ccccc2S3=O)CC1 (centres undefined) | · | · | 0 | 4 | ·
CN1CCN(CCCNC(=O)CN2C(=O)COc3ccccc32)CC1 | -7 | 0 | 0 | -2 | -7
Cc1nn(-c2ccccc2)c(Cl)c1/C=N/NC(N)=O | -2 | -6 | 4 | -19 | 12
COc1ccc(CNCc2ccco2)cc1OCc1ccccc1 | -5 | -28 | -1 | 16 | 37*
NC(=O)c1ccc(N2CCN(c3ccccc3O)CC2)c([N+](=O)[O-])c1 | 6 | 4 | -1 | 17 | -17
O=C(OCCCOC(=O)c1ccc([N+](=O)[O-])o1)c1ccc([N+](=O)[O-])o1 | 11 | 53* | 4 | 0 | -1
CC(NC(=O)c1cccc(S(=O)(=O)N(C)C)c1)C1CC2CCC1C2 (centres undefined) | -2 | -8 | -2 | 3 | -13
CSCCC(NS(=O)(=O)Cc1ccccc1)C(=O)NNc1ccccc1 (centres undefined) | 7 | -1 | · | · | ·
Cc1ccccc1OCCCCCNCCO | 0 | -9 | 0 | -7 | -1
N/C(=N\OC(=O)c1ccc(Cl)c([N+](=O)[O-])c1)c1ccccn1 | 10 | ? | 5 | 36* | 6
CCN1CCC(N(Cc2ccc3c(c2)OCO3)C(=O)Nc2cc(F)ccc2F)CC1 | · | · | 1 | · | ·
CCN(CC)S(=O)(=O)c1nnc(NC(=O)COc2ccc(C)cc2)s1 | · | · | 0 | 8 | ·
N#Cc1c(F)cccc1N1CCN(Cc2ccc3c(c2)OCO3)CC1 | -4 | -19 | 7 | -35 | 85*
CC(=O)N1c2ccc(S(=O)(=O)N(C)CC(=O)NC3CCCCC3C)cc2CC1C (centres undefined) | 6 | -5 | 0 | 42* | 5
O=C(CCS(=O)(=O)c1cccc2nsnc12)N1CCN(C(=O)c2ccco2)CC1 | -7 | -10 | 0 | -6 | 11
SMILES | D2 ag-1 | D2 PAM-1 | D2 ag-2 | D2 PAM-2 | D2 antag
CC(C)(C)c1ccc2c(c1)N(CC(=O)O)C(=O)CO2 | -1 | 5 | 0 | 4 | -14
Cc1noc(C)c1C(=O)OCC(=O)NC1CC1 | 0 | -4 | 0 | 6 | -4
Cc1nc(-c2cccc(S(=O)(=O)N3CCOCC3)c2)cs1 | -2 | -3 | 0 | 14 | 35*
O=C(NC1CCCC1)c1ccccc1-c1ccccc1 | -4 | -7 | 0 | -1 | -15
OC1(c2ccc(Br)cc2)CCN(Cc2cccc(Br)c2)CC1 | 1 | -82 | 0 | -42 | 103*
O=c1cnnc(NCc2ccccc2)[nH]1 | -2 | -15 | 0 | 36* | 22
O=C(CCn1c(=O)oc2ccccc21)Nc1cccc(Cl)c1 | -3 | -9 | -1 | 0 | 9
CC(=O)c1ccc(S(=O)(=O)N2CCN(CCOc3ccc(Br)cc3)CC2)cc1 | 2 | -3 | 1 | 0 | -6
COc1ccc(CN2CCC(C(=O)c3ccc(Cl)cc3)CC2)cc1 | -4 | -81 | -1 | -26 | 35*
c1ccc(CCCCNCC2COc3ccccc3O2)cc1 (centres undefined) | -2 | -5 | 8 | -43 | 96*
COC(=O)c1cc(S(=O)(=O)N2CCC(c3ccccc3)C2)c[nH]1 (centres undefined) | 1 | -7 | 0 | -25 | 13
O=C(NCCc1ccccc1)C1CCN(S(=O)(=O)c2cccc3nsnc23)CC1 | -1 | -19 | -1 | 2 | -14
Cc1ccc(CN2c3ccccc3S(=O)(=O)c3ccccc32)cc1 | · | · | -1 | · | ·
CCN1C(=O)C(CC(=O)Nc2ccc(Cl)cc2)N(NC(=O)c2ccncc2)C1=S (centres undefined) | -7 | -13 | 0 | -9 | 31*
COc1ccc(C(C)=O)cc1CC(=O)Nc1cccc(S(=O)(=O)N2CCOCC2)c1 | -2 | -1 | 0 | -11 | 33*
CCOC(=O)[C@H]1[C@H]2COc3ccc(Br)cc3[C@@H]2N2C(=O)CN(Cc3ccc(Cl)cc3)C(=O)[C@@]12C | -4 | -1 | · | · | ·
COc1ccc(OCC(=O)Nc2c(C(=O)N(CCN(C)C)Cc3ccco3)oc3ccccc23)cc1 | -4 | -30 | 1 | 31* | -3
COc1ccccc1-c1cc(C(=O)N/N=C/c2cccs2)c2ccccc2n1 | -1 | -32 | -1 | -23 | 72*
CC(C)(C)c1ccccc1OCCCCCNCCO | -5 | -16 | 1 | -30 | 50*
Cc1ccc(NC(=O)CN(C)C(=O)CSc2ncc(C(F)(F)F)cc2Cl)cc1 | -3 | -23 | -1 | -25 | 93*
O=C(CN1C(=O)C2(SCC(=O)N2c2cccc(F)c2)c2ccccc21)NCCc1ccccc1 (centres undefined) | · | · | 2 | -6 | ·
CCOc1ccc(C2C(C(N)=O)=C(C)Nc3nc(SCc4ccccc4)nn32)cc1 (centres undefined) | · | · | -1 | -25 | ·
COc1ccc(NC(=O)CSc2nc(-c3cc(OC)c(OC)c(OC)c3)[nH]c2-c2ccc(F)cc2)cc1 | · | · | 1 | -24 | ·
COC(=O)C1=C(C(=O)OC)[C@@H]2N(C)c3ccc(OC)cc3[C@@]23C[C@@H](C(=O)OC)N(S(=O)(=O)c2ccc([N+](=O)[O-])cc2)C3=N1 | ? | 3 | 1 | -7 | 5
Cc1c(Cl)cccc1NC(=O)CN1C(=O)COc2ccc(S(=O)(=O)N3CCOCC3)cc21 | · | · | -1 | -3 | ·
Fc1ccccc1OCCCN1CCOCC1 | -2 | -10 | 0 | 2 | 31*
CC(C)Cc1nn2c(=O)cc(COC(=O)c3cccc(NC(=O)CCc4ccccc4)c3)nc2s1 | · | · | 1 | 6 | ·
